Only some compounds are listed: those with a hit (about 6.9% of all), similar ones and a draw of the others.
MPTP inh: mitochondrial permeability transition pore inhibitors, primary screen, biochemical, isolated mouse mitochondria, absorbance; Ca2+ swelling absorbance, 30 min; AID 602449, 2012; actives 1.4% (n = 360,000); inhibition, % at 10 µM;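 active means inhibition of 50% or more, scaled per plate between neutral and stimulator controls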;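 further: 0% = DMSO wells given calcium and 100% = 1 mM EGTA wells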
SKKanGAS inh: S. pyogenes SKKanGAS growth inhibitors in kanamycin, primary screen, streptokinase expression inhibitor project, SKKanGAS strain, BacTiter-Glo luminescence; 6 h; inhibition, % at 7.5 µM; actives 1.3% (n = 300,000);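 active means mean replicate score, as percent of positive control median, at least 50; inconclusive means mean below 50 but one replicate at or above 50; inactive means mean and every replicate below 50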;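 further: strain carries kanamycin resistance gene driven by streptokinase promoter and grows in 40 µg/ml kanamycin; loss of luminescence reflects streptokinase promoter inhibition or plain growth inhibition; 0% = median of DMSO wells and 100% = positive control at its reference dose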
CSC inhib: cancer stem cell viability inhibitors, primary screen, luminescence; cancer stem cell-like cells viability; inhibition, % at 7.5 µM; actives 1.1% (n = 300,000); in the data active means inhibition above about 75%; inconclusive means no clear call, values can overlap the other calls; tested in HMLE shEcad cells
Mdm2-MdmX inh: inhibitors of human Mdm2-MdmX association, primary screen, cell-based, luminescence, split luciferase, SaOS-2, uHTS. Protein Mdm4 (Homo sapiens) + E3 ubiquitin-protein ligase Mdm2 (Homo sapiens), …. SaOS-2 split-luciferase Mdm2/MdmX complementation. inhibition, % at 8 µM. actives 3% (n = 330,000). AID 485346, 2010;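 active means inhibition of at least 50% at 8 µM in the primary screen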
Target sequence (O15151 whole entry, looked up): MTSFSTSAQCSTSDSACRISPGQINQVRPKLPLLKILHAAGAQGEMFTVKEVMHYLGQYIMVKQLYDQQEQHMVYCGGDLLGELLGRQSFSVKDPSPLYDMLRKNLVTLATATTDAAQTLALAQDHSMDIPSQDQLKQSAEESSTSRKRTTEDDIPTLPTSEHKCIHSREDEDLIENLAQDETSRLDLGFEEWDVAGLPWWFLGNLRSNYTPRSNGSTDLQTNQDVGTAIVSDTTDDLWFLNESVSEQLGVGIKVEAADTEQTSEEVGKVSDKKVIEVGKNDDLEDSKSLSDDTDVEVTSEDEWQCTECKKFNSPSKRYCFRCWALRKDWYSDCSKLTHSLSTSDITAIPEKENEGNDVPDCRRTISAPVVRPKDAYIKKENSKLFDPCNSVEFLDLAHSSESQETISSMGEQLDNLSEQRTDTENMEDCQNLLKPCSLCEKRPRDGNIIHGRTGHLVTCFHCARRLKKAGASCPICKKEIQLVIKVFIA
Target sequence (Q00987 whole entry, looked up): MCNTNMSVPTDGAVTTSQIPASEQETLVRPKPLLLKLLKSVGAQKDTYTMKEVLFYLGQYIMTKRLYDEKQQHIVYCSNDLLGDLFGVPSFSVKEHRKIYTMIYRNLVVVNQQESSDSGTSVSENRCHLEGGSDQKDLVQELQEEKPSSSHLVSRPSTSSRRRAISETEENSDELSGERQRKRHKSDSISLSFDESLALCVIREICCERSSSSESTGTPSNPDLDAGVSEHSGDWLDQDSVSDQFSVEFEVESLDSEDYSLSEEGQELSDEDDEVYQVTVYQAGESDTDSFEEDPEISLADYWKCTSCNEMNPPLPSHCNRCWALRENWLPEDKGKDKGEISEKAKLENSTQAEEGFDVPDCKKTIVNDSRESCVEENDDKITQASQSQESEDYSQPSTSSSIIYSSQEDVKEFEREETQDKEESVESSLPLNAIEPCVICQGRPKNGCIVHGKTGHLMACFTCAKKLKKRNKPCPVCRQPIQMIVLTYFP
Beta cell apopt: inhibitors of cytokine-induced beta cell apoptosis, primary screen, luminescence; INS-1E cytokine-induced death, ATP luminescence, 48 h; percent of positive-control rescue, neutral wells zero; protection from apoptosis, % (no concentration beside the values); actives 0.8% (n = 300,000); AID 435005, 2010;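 active means Every replicate reaches about 75%, or at least half do and their mean reaches it too, limit read from the data; inconclusive means At least half of replicates reach the limit but their mean does not; inactive means Under half of replicates reach the limit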;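 further: 0% = cytokine-treated negative control wells and 100% = positive control rescue; higher means more ATP so stronger rescue from cytokine killing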
GRIN3A LBD mod: binders of NR3A ligand-binding domain, primary screen, biophysical, differential scanning fluorimetry, uHTS. actives 2.5% (n = 340,000). NR3A LBD differential scanning fluorimetry, Tm shift; 0% = protein alone, 100% = glycine-bound protein. AID 1259313, 2017. Tm shift relative to glycine control, % at 25 µM. Glutamate receptor ionotropic, NMDA 3A (GRIN3A) ligand-binding domain;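 active means melting temperature shift of at least 10% of the positive control shift, at one fixed dose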
Starred values were filed as active, the others as inactive; u = inconclusive; x = no result given.

SMILES	MPTP inh	SKKanGAS inh	CSC inhib	Mdm2-MdmX inh	Beta cell apopt	GRIN3A LBD mod
O=C(O)CCn1cc(/C=C2/NC(=S)N(c3ccccc3)C2=O)c(-c2ccccc2)n1	-0.7	3.5	-8.5	0.2	-9.1	0.5
CC(=O)c1ccc(NC(=O)Nc2ccccc2)cc1	39.5	-2.4	11.1	-72.1	6.1	27.3*
Cc1ccc(OCC(=O)N2c3ccccc3CC2C)c([N+](=O)[O-])n1 (configuration not stated)	-0.9	6.9	4.7	-3.1	-7.6	0.2
Cc1ccc(C)c(-c2cc(C(=O)Nc3cccc(C(=O)O)c3)c3ccccc3n2)c1	1.5	23.0	-2.5	29.7	-6.8	-6.0
C/C(=N\O)c1noc(C)c1C(=O)Nc1nccs1	0.3	20.0	6.5	-5.1	-0.7	1.5
COc1ccccc1N1CCN(Cc2nc(N)nc(Nc3ccc(C)c(Cl)c3)n2)CC1	-0.5	76.2*	13.4	44.4	1.2	-10.6
c1ccc(-c2nc(C3CCCCC3)c3sccc3n2)cc1	4.5	83.7*	39.3	0.3	5.4	-5.7
Oc1ccccc1C1CCCCC1c1ccccc1 (configuration not stated)	1.2	u	75.6*	x	13.3	-0.7
CCOC(=O)COc1ccc(C2CC(C)=NN2c2ccccc2)cc1 (configuration not stated)	3.4	12.4	0.1	-6.4	-1.7	0.4
COC(=O)c1ccc(CNC(=O)/C=C/[C@H]2O[C@@H](n3cc(C)c(=O)[nH]c3=O)C[C@@H]2O)cc1	1.3	x	x	x	x	x
CN(C)c1ccc(C(CNS(=O)(=O)c2ccc(F)c(F)c2)c2c[nH]c3ccccc23)cc1 (configuration not stated)	5.9	10.1	5.0	8.7	1.3	22.5*
CS(=O)(=O)N(CC(=O)N1CCCC1)c1cccc(C(F)(F)F)c1	-2.5	x	x	x	x	x
COc1cc2c(cc1OC)C(COc1ccc([N+](=O)[O-])cc1)N(C(C)=O)CC2 (configuration not stated)	0.4	-0.6	x	5.5	x	8.4
Cc1cc(C(=O)N/N=C/c2cc(Cl)cc([N+](=O)[O-])c2O)c2ccccc2n1	7.3	114.4*	45.0	19.7	5.1	0.6
COC(=O)c1cc2oc(C)cc2n1CC(=O)N(C)c1ccccc1	0.1	-13.8	x	-3.0	x	10.6*
Cc1cc(C)cc(N(CC(=O)Nc2ccc(-c3nc4ccc(C)cc4s3)cc2)S(C)(=O)=O)c1	10.6	30.1	18.7	-67.9	-0.3	25.9*
O=C1CC(N(Cc2ccc3c(c2)OCO3)C(=O)Nc2ccc(F)cc2)C(=O)N1c1ccccc1 (configuration not stated)	-1.3	x	-8.8	-24.3	-12.4	26.7*
Cc1cc[n+](-c2[nH]c(=O)sc2/C=N/N=C(\[O-])c2ccncc2)cc1	-2.1	2.5	-10.0	12.8	-4.9	1.2
CCC(C)C(Nc1ccc(C(=O)OC)cc1[N+](=O)[O-])C(=O)OC (configuration not stated)	2.2	-7.4	x	7.3	x	11.9*
NC(=O)c1cc(S(=O)(=O)NCCc2ccc(Cl)cc2)cs1	-1.9	10.1	-13.2	-1.5	-4.7	0.8
COc1ccc([C@H]2Oc3cc(O)cc(O)c3C(=O)C2[C@@H]2C(=O)c3c(O)cc(O)cc3O[C@@H]2c2ccc(OC)cc2)cc1 (some centres not stated)	x	100.2*	142.4*	40.4	7.6	27.7*
Cn1c(=O)c2c(ncn2CC(=O)OCCCC(=O)c2ccc(Br)cc2)n(C)c1=O	32.6	x	-8.9	7.9	-1.4	17.7*
Cc1ccc(N(C(=O)CNC(=O)c2ccco2)C(C(=O)NC2CCCCC2)c2cccnc2)cc1 (configuration not stated)	-1.1	0.3	-18.1	-2.4	-6.6	-0.7
Cc1ccc2nc(-c3ccc(NC(=S)NCC(C)(C)CN(C)C)cc3)sc2c1	0.3	x	x	x	x	-1.0
CC(C)(C)c1ccc(Oc2cccc(C3CC(=O)C(C4NCCc5ccccc54)C(=O)C3n3cncn3)c2)cc1 (configuration not stated)	1.1	96.4*	-8.6	7.9	x	-5.6
SMILES	MPTP inh	SKKanGAS inh	CSC inhib	Mdm2-MdmX inh	Beta cell apopt	GRIN3A LBD mod
NC(=S)N/N=C/c1c[nH]c2ccc(OCc3ccccc3)cc12	-0.2	-2.9	16.9	19.7	x	10.1*
OC(CNCCC1C=Nc2ccccc21)Cn1c2ccc(Cl)cc2c2cc(Cl)ccc21 (configuration not stated)	3.3	135.9*	106.4*	x	99.5*	27.5*
COc1ccc(C2=Nc3ccccc3NC(=O)C2N(Cc2ccccc2)C(=O)C2=NNC(=O)CC2)cc1 (configuration not stated)	2.8	x	x	x	x	x
CN1CN(C)C(c2ccncc2)=C1c1ccncc1	-0.3	-0.4	1.3	27.5	-2.5	1.8
CN1CCN(S(=O)(=O)c2cccc(C(=O)NC3(C)CCS(=O)(=O)C3)c2)CC1 (configuration not stated)	0.1	x	x	18.9	2.1	0.5
COc1ccc(C(=O)Nc2ccc(S(=O)(=O)N3CCCCC3)cc2)cc1	-0.1	-0.8	1.3	-3.4	6.0	23.6*
Cc1ccc2nc(-c3ccc(SCC(=O)Nc4nnc(C)s4)nc3)[nH]c2c1	0.9	-1.5	10.8	-153.8	51.0	23.9*
Cc1nc(-c2ccccc2)nc2sc(C(=O)c3ccc(F)cc3)c(N)c12	3.0	-3.1	-1.6	33.5	-9.7	15.2*
COc1ccc(-c2nn(-c3ccccc3)cc2/C=C2/SC(=S)N(CCC(=O)O)C2=O)c(C)c1	0.9	47.7	84.7*	12.5	4.8	3.1
Cc1nc(NC(=O)CSc2ccc(-c3nc4ccccc4[nH]3)cn2)sc1C	-9.0	5.4	-8.3	-21.6	4.5	19.6*
CC1CC(C)CN(S(=O)(=O)c2ccc(NC(=S)NC(=O)c3ccccc3)cc2)C1 (configuration not stated)	6.4	-2.1	17.2	28.3	1.4	2.7
COc1cccc(OCc2cc(/C=N/Nc3ccc(C(=O)O)cc3)ccc2OC)c1	1.6	9.9	-1.2	39.0	-24.4	-3.6
COc1ccc(C(=O)NCCCN=C2NS(=O)(=O)c3ccccc32)cc1	-1.2	-3.8	x	9.8	-5.8	-2.8
CCN(CC)CCCNC(=S)N1CCN(c2nc(-c3ccc(F)cc3)cs2)CC1	12.4	-2.1	93.3*	47.1	17.4	-1.0
CC1(c2ccc(Cl)cc2)NC(=O)N(CC(=O)N2CCCC2)C1=O (configuration not stated)	0.0	6.6	-5.6	11.2	-8.9	11.2*
Cc1ccc(C(=O)Nc2ccc(S(=O)(=O)N3CCCC3)cc2)cc1	-1.0	-0.6	x	-21.9	3.0	6.9
CC(C)(C)[C@H]1COC(=O)CCC/C=C/C[C@H](CC(=O)NCCO)C(=O)N1	0.3	x	x	7.0	-3.8	-1.8
CCOc1cc(/C=C2/NC(=O)N(Cc3ccccc3F)C2=O)ccc1O	3.8	1.0	x	23.0	-3.4	30.2*
COc1ccc(S(=O)(=O)N2CCCCC2)cc1NC(=O)Cn1c(=O)cnc2ccccc21	-0.1	0.8	-7.6	11.4	-6.6	11.7*
O=c1[nH]c(CSc2ncnc3sccc23)nc2ccccc12	0.3	67.3*	5.1	5.0	-5.3	-0.1
CCCOc1ccccc1NC(=O)Nc1ccccc1Cl	13.8	1.5	-7.7	12.2	3.6	0.5
